CYP2C19 inh: blocks human cytochrome P450 2C19; P33261; inhibition, % at 5 µM; CYP2C19 Supersomes, luciferin-H EGE luminescence, 30 min; 96,000 compounds, 21% hits; AID 778;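 active means CYP2C19 inhibition above a set limit at 5 µM in the primary screen, cut at about 50% in these data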
CYP2C9 activ: increases human cytochrome P450 2C9 activity | P11712 | 96,000 compounds, 1.4% hits | AID 1024 | recombinant CYP2C9, luciferin-H conversion, luminescence; active compounds read high; factor 1 = untreated enzyme, 0 = blocked | activation factor at 5 µM;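 active means activation factor of 2 or more for CYP2C9 at a 5 µM dose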
CYP2C9 inh: human CYP2C9 inhibition; P11712; CYP2C9 Supersomes, luciferin-H conversion, luminescence; inhibition, % at 5 µM; 96,000 compounds, 20% hits;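 active means blocking of liver enzyme CYP2C9 beyond about 50% at 5 µM, limit read from the data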
Cav3 T inh: blocks human Cav3.2 T-type calcium channel; O95180; Cav3.2-expressing cells, Fluo-4 calcium fluorescence FDSS; active compounds read low; B-score at 10 µM; 100,000 compounds, 4% hits;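 active means single-dose well whose peak fluorescence ratio is a statistical outlier from its plate by either plate-standardised score or position-corrected B-score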
Target sequence (O95180 whole entry, looked up): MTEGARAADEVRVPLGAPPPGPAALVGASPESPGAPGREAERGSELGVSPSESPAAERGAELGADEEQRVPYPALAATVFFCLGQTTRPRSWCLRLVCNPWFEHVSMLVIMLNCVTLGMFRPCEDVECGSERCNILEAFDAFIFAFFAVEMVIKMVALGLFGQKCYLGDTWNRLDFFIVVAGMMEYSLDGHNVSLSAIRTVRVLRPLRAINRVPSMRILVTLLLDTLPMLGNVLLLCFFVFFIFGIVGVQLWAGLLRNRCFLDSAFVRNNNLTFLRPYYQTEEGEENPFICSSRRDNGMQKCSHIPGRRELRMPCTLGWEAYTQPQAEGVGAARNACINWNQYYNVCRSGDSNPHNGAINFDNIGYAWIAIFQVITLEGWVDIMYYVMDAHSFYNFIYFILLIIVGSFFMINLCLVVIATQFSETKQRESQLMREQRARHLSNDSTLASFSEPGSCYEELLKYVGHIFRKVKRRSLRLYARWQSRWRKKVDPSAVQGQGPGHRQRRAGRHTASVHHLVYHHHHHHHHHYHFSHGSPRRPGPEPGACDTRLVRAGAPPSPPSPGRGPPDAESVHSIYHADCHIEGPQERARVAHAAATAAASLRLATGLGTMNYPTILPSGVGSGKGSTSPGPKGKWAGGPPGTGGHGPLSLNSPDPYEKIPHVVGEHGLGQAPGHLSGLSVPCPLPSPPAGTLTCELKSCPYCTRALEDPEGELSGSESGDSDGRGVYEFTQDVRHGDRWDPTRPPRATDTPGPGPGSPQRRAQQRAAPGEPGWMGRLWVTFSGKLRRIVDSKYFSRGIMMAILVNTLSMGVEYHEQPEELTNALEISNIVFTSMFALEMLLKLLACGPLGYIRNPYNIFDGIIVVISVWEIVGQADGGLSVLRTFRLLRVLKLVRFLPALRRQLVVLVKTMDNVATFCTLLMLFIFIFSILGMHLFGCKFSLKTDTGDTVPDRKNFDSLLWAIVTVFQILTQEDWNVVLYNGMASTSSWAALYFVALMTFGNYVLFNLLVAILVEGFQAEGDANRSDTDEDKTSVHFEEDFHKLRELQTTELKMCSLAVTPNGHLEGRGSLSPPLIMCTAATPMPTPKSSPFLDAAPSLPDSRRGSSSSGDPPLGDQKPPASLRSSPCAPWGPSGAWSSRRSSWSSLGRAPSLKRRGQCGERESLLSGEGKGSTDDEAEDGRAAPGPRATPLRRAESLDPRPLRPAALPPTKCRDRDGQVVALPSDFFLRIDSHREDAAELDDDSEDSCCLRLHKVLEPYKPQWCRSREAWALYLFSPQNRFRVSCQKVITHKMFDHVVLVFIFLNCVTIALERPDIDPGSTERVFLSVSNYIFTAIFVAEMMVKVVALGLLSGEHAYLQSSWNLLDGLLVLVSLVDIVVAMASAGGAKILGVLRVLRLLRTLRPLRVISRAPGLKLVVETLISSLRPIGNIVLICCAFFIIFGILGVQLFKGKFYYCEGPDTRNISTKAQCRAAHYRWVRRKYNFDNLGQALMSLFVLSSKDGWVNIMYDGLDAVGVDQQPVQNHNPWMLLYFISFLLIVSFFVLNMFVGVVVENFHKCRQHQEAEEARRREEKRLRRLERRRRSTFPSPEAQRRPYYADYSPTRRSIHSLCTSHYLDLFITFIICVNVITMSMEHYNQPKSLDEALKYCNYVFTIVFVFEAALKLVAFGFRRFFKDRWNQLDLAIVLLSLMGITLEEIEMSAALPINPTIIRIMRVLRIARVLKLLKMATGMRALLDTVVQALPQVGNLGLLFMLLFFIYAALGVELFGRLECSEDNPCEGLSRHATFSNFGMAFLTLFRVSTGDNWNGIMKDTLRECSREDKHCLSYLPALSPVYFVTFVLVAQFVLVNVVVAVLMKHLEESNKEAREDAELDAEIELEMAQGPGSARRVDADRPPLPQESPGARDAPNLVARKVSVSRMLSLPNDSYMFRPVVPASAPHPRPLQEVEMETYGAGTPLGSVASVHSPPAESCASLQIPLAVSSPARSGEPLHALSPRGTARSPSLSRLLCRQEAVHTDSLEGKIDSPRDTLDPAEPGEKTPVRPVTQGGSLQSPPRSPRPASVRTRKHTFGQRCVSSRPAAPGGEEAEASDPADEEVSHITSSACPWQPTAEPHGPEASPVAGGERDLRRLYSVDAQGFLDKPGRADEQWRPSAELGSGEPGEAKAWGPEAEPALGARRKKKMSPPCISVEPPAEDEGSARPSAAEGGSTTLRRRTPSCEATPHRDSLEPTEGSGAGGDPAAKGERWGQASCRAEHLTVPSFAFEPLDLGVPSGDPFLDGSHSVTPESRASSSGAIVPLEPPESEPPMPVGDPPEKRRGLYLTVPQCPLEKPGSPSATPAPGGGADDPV
CYP2C19 act: activators of human cytochrome P450 2C19; P33261; recombinant CYP2C19, luciferin-H EGE luminescence; active compounds read high; 0 = fully inhibited enzyme, 1 = untreated enzyme; activation factor at 5 µM; 96,000 tested, under 10 active; AID 1025;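 active means activation factor of at least 2 at 5 µM in the primary screen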
Numbers stand for hits. This is a sample that favours compounds with a hit; in the whole collection about 27% have one here.

Results for COCCn1c(SCc2cccnc2)nnc1-c1ccco1 ?
CYP2C19 inh: inactive; CYP2C9 activ: inactive; CYP2C9 inh: inactive; Cav3 T inh: inactive; CYP2C19 act: inactive

What do the screens show for `CCc1cc(/C(Cc2csc(C)n2)=N/O)c(O)cc1O`?
CYP2C19 inh: 56; CYP2C9 activ: inactive; CYP2C9 inh: inactive; Cav3 T inh: -5.2; CYP2C19 act: inactive

Results for CC1CN(c2oc(COc3ccc(Cl)cc3Cl)nc2C#N)CC(C)O1 (centres undefined) ?
Cav3 T inh: -4.71

Results for CNc1nc(Oc2ccc(=O)n(C)n2)nc(N2CCOCC2)n1 ?
CYP2C19 inh: inactive; CYP2C9 activ: inactive; CYP2C9 inh: inactive; Cav3 T inh: inactive; CYP2C19 act: inactive

Results for c1ccc(C(c2ccccc2)N2CCN(Cc3nnnn3C3CCCC3)CC2)cc1 ?
CYP2C19 inh: 96.5; CYP2C9 activ: inactive; CYP2C9 inh: 97.7; CYP2C19 act: inactive

Results for COc1ccccc1CC(=O)Nc1ccc(O)cc1C(=O)O ?
CYP2C19 inh: inactive; CYP2C9 activ: inactive; CYP2C9 inh: inactive; Cav3 T inh: inactive; CYP2C19 act: inactive

What do the screens show for `Cc1cccc(Cn2c(N(C)Cc3ccccc3)nc3c2c(=O)[nH]c(=O)n3C)c1`?
CYP2C19 inh: inactive; CYP2C9 activ: inactive; CYP2C9 inh: inactive; Cav3 T inh: inactive; CYP2C19 act: inactive

What do the screens show for `O=C1CC(N2CCN(c3cccc(C(F)(F)F)c3)CC2)C(=O)N1c1ccccc1` (centres undefined)?
CYP2C19 inh: inactive; CYP2C9 activ: inactive; CYP2C9 inh: inactive; Cav3 T inh: inactive; CYP2C19 act: inactive

Results for COc1ccc(-c2nnc(SCC(=O)NC(C)c3ccccc3)o2)cc1 (centres undefined) ?
CYP2C19 inh: 59; CYP2C9 activ: inactive; CYP2C9 inh: inactive; Cav3 T inh: inactive; CYP2C19 act: inactive

What do the screens show for `COc1nc(C)nc2c1ccc1ccccc12`?
Cav3 T inh: inactive

How did COc1ccc(C)cc1S(=O)(=O)N(CC(=O)N1CCOCC1)Cc1ccccc1 do in these assays?
CYP2C19 inh: 66; CYP2C9 activ: inactive; CYP2C9 inh: inactive; Cav3 T inh: inactive; CYP2C19 act: inactive

How did Cc1ccc2c(c1)-c1cc(C)nn1C(c1sccc1C)N2 (centres undefined) do in these assays?
CYP2C19 inh: 78.9; CYP2C9 activ: inactive; CYP2C9 inh: 56.0; Cav3 T inh: inactive; CYP2C19 act: inactive

Results for Cc1cc(C)n(C(=O)CCNC(=O)c2ccccc2Br)n1 ?
CYP2C19 inh: inactive; CYP2C9 activ: 2.1; CYP2C9 inh: inactive; Cav3 T inh: inactive; CYP2C19 act: inactive

What do the screens show for `COc1ccc(CNC(=O)C2CCCN2S(=O)(=O)c2ccccc2)cc1` (centres undefined)?
CYP2C19 inh: 77; CYP2C9 activ: inactive; CYP2C9 inh: inactive; Cav3 T inh: inactive; CYP2C19 act: inactive

What do the screens show for `COC(=O)C1=C(C)N(c2ccccc2)/C(=C/c2cccs2)C1=O`?
CYP2C19 inh: inactive; CYP2C9 activ: inactive; CYP2C9 inh: inactive; Cav3 T inh: inactive; CYP2C19 act: inactive

Results for CC(=O)OCCn1c(=O)c2cc3c(=O)n(CCOC(C)=O)c(=O)c3cc2c1=O ?
CYP2C19 inh: inactive; CYP2C9 activ: inactive; CYP2C9 inh: inactive; Cav3 T inh: inactive; CYP2C19 act: inactive

Results for Cn1cccc1Cc1nnc(SCC(=O)Nc2ccc3c(c2)OCCO3)n1-c1ccc(F)cc1 ?
CYP2C19 inh: inactive; CYP2C9 activ: inactive; CYP2C9 inh: inactive; Cav3 T inh: -7.71; CYP2C19 act: inactive

Results for O=[N+]([O-])c1cc(-c2csc(NC(CO)c3nc4ccccc4n3CCOCCO)n2)ccc1Cl (centres undefined) ?
Cav3 T inh: inactive

How did O=c1oc2ccccc2n1CCn1c2ccccc2c2nc3ccccc3nc21 do in these assays?
CYP2C19 inh: 77.8; CYP2C9 activ: inactive; CYP2C9 inh: 64.3; Cav3 T inh: inactive; CYP2C19 act: inactive

How did CC(C(=O)O)N1C(=O)CSc2ncccc21 (centres undefined) do in these assays?
CYP2C19 inh: inactive; CYP2C9 activ: inactive; CYP2C9 inh: inactive; Cav3 T inh: inactive; CYP2C19 act: inactive

Results for COc1ccccc1NS(=O)(=O)c1cccs1 ?
CYP2C19 inh: 81; CYP2C9 activ: 2.2; CYP2C9 inh: inactive; Cav3 T inh: inactive; CYP2C19 act: inactive

What do the screens show for `Cc1ccc(CNC(=O)CSc2c3c(nc4cc(Cl)ccc24)CCCC3)o1`?
CYP2C19 inh: 80; CYP2C9 activ: inactive; CYP2C9 inh: inactive; Cav3 T inh: inactive; CYP2C19 act: inactive

Results for COCON1C(=O)CN(C(C)=O)C1c1ccc(Cl)cc1Cl (centres undefined) ?
CYP2C19 inh: inactive; CYP2C9 activ: inactive; CYP2C9 inh: inactive; CYP2C19 act: inactive

Results for COc1ccc(/C(C)=N/NC(=O)c2ccc(CSc3cccc4cccnc34)cc2)cc1OC ?
CYP2C19 inh: inactive; CYP2C9 activ: inactive; CYP2C9 inh: inactive; Cav3 T inh: inactive; CYP2C19 act: inactive

Results for Cc1noc(C)c1CSCC(=O)NC1=NCCS1 ?
CYP2C19 inh: inactive; CYP2C9 activ: inactive; CYP2C9 inh: inactive; Cav3 T inh: inactive; CYP2C19 act: inactive

What do the screens show for `O=C(CSCc1ccccc1)N1CCN(Cc2ccc3c(c2)OCO3)CC1`?
Cav3 T inh: inactive

What do the screens show for `Cc1nc2c(c3c1[nH]c1ccccc13)C(=O)CC(C)(C)C2`?
CYP2C19 inh: inactive; CYP2C9 activ: 2.8; CYP2C9 inh: inactive; Cav3 T inh: inactive; CYP2C19 act: inactive

Results for O=C(CSc1nc2ccccc2[nH]1)NC(=O)NCc1ccco1 ?
CYP2C19 inh: 57; CYP2C9 activ: inactive; CYP2C9 inh: inactive; Cav3 T inh: inactive; CYP2C19 act: inactive

Results for COc1cc(C(=O)Nc2cc(Cl)ccc2C)c(-n2cnnn2)cc1OC ?
CYP2C19 inh: inactive; CYP2C9 activ: inactive; CYP2C9 inh: inactive; Cav3 T inh: inactive; CYP2C19 act: inactive

How did COc1ccccc1N1C(=O)CC(N2CCc3ccccc32)C1=O (centres undefined) do in these assays?
CYP2C19 inh: 91; CYP2C9 activ: inactive; CYP2C9 inh: inactive; Cav3 T inh: inactive; CYP2C19 act: inactive

How did CCOC(=O)c1c(NC(=O)Cn2nc([N+](=O)[O-])c(Br)c2C)sc2c1CCC(C)C2 (centres undefined) do in these assays?
CYP2C19 inh: inactive; CYP2C9 activ: inactive; CYP2C9 inh: inactive; Cav3 T inh: inactive; CYP2C19 act: inactive

What do the screens show for `CC(=O)N1N=C(c2ccncc2)OC12CCCCC2`?
CYP2C19 inh: 88; CYP2C9 activ: inactive; CYP2C9 inh: 55; Cav3 T inh: inactive; CYP2C19 act: inactive

How did CCOC(=O)N1CCN(Cc2nc3c(c(=O)n(C)c(=O)n3C)n2CCC(C)C)CC1 do in these assays?
CYP2C19 inh: inactive; CYP2C9 activ: inactive; CYP2C9 inh: inactive; Cav3 T inh: inactive; CYP2C19 act: inactive

Results for c1ccc(COc2cccc(CNn3cnnc3)c2)cc1 ?
CYP2C19 inh: 50; CYP2C9 activ: inactive; CYP2C9 inh: inactive; Cav3 T inh: inactive; CYP2C19 act: inactive

Screening results deposited in PubChem by several laboratories.
